Experimental data taken from the supplement of paper PMC10849652.
About 7,900 targets were measured; listed, in parts, are those with a hit and a random draw of the rest. About 0.6% of all pairs of compound and target were hits. A number with no mark means an inactive call.

Key:
Assay in all cases: log2 fold change, soluble protein after heating vs DMSO (PISA); higher = thermal stabilisation; K562 cells, 10 uM, 30 min; active = over 0.2 and 3.5 SD of the protein, either way, in both replicates (recomputed)
[1] = compound: NC(=O)Nc1cc(-c2cccc(F)c2)sc1C(=O)N[C@H]1CCCNC1
Outline: (§1)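 Soluble protein was quantified by TMTpro 16plex LC-MS/MS after channel sums were equalised. It was obtained as the supernatant after 21,000xg for 90 min from pooled aliquots of K562 cells (2×10^6 cells/mL, 10 μM compound, 30 min) heated for 3 min across 48°C-58°C and extracted in PBS with 0.5% NP-40 at 4°C. Thermal stability values are relative to control samples and come from duplicates. They are given as log2 fold changes.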

[2] = compound: NC(=O)c1cnc(N[C@@H]2CCCC[C@@H]2N)nc1Nc1cccc(-n2nccn2)c1
Outline: as §1

[3] = compound: NC1(c2ccc(-c3nc4ccn5c(=O)[nH]nc5c4cc3-c3ccccc3)cc2)CCC1
Outline: as §1

[4] = compound: NCC(=O)Nc1ccc(-n2nc(C(F)(F)F)cc2-c2ccc3c(ccc4ccccc43)c2)cc1
Outline: as §1

entinostat = compound: Nc1ccccc1NC(=O)c1ccc(CNC(=O)OCc2cccnc2)cc1 [entinostat]
Outline: as §1

vorinostat = compound: O=C(CCCCCCC(=O)Nc1ccccc1)NO [vorinostat]
Outline: as §1

citarinostat = compound: O=C(CCCCCCNC(=O)c1cnc(N(c2ccccc2)c2ccccc2Cl)nc1)NO [citarinostat]
Outline: as §1

silmitasertib = compound: O=C(O)c1ccc2c(c1)nc(Nc1cccc(Cl)c1)c1ccncc12 [silmitasertib]
Outline: as §1

[5] = compound: O=C1NC(=O)C(c2cnc3ccccn23)=C1c1cn2c3c(cc(F)cc13)CN(C(=O)N1CCCCC1)CC2
Outline: as §1

[6] = compound: c1cc(OCCN2CCCCC2)cc(-c2n[nH]c3ccc(-c4nnc[nH]4)cc23)c1
Outline: as §1

Chain of UniProt P30043 (P30043 whole entry, looked up): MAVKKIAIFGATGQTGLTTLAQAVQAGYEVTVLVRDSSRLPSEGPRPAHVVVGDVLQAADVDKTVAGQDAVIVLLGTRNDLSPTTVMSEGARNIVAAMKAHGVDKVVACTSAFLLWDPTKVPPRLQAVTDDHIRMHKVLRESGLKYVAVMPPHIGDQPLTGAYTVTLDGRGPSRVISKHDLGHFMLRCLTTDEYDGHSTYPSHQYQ
Chain of UniProt Q9BUT1 (Q9BUT1 whole entry, looked up): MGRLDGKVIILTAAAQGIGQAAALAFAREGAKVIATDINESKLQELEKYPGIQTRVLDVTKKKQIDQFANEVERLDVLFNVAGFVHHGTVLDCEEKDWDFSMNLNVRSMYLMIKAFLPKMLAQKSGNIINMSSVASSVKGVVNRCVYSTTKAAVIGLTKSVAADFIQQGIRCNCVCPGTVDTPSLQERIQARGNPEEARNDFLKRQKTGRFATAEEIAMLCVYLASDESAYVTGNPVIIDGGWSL
Chain of UniProt Q15057 (Q15057 whole entry, looked up): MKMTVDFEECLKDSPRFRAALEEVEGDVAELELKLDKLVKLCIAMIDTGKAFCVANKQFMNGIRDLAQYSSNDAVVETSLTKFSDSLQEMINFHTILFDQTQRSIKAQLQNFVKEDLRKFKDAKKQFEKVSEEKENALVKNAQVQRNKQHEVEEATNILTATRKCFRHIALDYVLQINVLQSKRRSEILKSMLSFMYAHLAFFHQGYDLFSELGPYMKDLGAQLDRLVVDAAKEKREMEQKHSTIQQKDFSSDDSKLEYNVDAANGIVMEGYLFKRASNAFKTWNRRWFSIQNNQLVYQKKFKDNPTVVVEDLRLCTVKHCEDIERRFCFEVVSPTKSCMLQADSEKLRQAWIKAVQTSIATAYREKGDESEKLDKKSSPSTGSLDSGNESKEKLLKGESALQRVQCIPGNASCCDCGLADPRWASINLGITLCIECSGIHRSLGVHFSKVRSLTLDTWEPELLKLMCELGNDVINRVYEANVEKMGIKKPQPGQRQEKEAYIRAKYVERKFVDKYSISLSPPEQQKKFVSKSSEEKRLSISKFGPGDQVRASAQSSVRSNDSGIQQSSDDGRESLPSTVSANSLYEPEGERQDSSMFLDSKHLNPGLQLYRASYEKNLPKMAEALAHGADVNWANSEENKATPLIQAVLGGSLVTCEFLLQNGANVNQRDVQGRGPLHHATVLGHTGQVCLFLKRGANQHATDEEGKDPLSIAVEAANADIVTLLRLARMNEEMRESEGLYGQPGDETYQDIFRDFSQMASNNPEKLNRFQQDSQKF
Chain of UniProt P49189 (P49189 whole entry, looked up): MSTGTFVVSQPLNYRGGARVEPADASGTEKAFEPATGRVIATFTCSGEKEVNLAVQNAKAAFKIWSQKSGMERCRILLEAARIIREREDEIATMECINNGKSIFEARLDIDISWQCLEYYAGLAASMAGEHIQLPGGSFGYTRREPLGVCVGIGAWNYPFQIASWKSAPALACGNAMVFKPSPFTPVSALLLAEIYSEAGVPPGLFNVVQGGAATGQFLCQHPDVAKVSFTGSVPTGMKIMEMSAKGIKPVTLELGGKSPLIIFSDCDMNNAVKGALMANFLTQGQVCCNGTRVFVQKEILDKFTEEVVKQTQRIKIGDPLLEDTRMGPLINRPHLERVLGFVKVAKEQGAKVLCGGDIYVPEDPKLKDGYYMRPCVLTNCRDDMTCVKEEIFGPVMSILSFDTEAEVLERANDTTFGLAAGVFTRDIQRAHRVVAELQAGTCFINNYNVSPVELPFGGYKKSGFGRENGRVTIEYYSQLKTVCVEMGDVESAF
Chain of UniProt Q8NHH9 (Q8NHH9 whole entry, looked up): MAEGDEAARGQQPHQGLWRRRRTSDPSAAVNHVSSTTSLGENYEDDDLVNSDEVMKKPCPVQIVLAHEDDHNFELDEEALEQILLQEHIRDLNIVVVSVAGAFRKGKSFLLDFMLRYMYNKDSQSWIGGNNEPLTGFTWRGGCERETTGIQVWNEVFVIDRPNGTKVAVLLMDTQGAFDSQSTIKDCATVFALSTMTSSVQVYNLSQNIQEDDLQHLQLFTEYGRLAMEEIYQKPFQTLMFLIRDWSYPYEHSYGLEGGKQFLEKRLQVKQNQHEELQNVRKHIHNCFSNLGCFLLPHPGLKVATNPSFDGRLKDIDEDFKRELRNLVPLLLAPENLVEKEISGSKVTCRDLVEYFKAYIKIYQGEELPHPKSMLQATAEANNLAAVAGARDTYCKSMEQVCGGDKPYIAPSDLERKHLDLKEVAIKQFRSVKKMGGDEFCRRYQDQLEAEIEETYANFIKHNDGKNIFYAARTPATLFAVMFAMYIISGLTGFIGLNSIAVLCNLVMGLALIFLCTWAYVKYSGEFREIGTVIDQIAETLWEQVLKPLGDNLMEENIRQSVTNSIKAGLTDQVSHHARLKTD
Chain of UniProt Q99798 (Q99798 whole entry, looked up): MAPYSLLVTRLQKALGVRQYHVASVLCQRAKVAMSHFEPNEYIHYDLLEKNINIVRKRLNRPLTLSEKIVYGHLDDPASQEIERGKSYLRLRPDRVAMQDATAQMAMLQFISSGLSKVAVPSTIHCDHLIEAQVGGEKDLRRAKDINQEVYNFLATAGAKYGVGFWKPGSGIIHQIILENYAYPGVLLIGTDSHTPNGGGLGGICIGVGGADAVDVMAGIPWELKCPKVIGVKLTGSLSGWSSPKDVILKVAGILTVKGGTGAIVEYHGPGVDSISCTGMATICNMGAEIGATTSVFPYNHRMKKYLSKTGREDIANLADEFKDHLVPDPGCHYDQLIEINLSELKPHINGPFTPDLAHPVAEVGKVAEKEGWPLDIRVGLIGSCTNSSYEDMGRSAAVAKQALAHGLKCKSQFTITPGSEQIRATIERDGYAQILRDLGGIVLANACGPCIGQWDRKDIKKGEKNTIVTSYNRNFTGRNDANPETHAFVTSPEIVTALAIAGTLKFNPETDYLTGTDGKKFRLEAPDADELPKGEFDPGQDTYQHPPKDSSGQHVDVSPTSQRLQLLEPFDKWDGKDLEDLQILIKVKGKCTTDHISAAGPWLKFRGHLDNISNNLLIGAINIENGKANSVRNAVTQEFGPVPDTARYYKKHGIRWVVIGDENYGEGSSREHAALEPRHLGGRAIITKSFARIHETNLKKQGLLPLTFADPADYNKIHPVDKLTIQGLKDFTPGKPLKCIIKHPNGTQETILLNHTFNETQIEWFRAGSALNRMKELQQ
Chain of UniProt P00966 (P00966 whole entry, looked up): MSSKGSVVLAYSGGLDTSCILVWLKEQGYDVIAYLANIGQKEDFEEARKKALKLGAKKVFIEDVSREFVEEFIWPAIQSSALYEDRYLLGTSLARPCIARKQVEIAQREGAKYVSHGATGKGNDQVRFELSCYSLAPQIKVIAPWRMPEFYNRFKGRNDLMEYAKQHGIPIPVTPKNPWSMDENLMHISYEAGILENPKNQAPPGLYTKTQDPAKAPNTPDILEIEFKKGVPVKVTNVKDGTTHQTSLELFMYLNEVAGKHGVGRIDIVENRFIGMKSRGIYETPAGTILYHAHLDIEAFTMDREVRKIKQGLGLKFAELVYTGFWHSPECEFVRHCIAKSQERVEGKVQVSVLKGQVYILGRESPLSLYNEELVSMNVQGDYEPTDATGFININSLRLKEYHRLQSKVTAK
Chain of UniProt Q9Y312 (Q9Y312 whole entry, looked up): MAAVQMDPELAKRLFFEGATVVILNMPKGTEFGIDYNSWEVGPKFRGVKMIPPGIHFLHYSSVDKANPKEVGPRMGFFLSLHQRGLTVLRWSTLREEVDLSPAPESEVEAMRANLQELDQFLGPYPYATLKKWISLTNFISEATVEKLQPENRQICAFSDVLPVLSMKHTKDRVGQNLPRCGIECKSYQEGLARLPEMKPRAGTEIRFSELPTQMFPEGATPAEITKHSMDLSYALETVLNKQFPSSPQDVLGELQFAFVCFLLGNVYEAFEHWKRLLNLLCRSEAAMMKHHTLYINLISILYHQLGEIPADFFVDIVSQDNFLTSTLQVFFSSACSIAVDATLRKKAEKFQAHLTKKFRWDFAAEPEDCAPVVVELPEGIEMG
Chain of UniProt Q9UNA0 (Q9UNA0 whole entry, looked up): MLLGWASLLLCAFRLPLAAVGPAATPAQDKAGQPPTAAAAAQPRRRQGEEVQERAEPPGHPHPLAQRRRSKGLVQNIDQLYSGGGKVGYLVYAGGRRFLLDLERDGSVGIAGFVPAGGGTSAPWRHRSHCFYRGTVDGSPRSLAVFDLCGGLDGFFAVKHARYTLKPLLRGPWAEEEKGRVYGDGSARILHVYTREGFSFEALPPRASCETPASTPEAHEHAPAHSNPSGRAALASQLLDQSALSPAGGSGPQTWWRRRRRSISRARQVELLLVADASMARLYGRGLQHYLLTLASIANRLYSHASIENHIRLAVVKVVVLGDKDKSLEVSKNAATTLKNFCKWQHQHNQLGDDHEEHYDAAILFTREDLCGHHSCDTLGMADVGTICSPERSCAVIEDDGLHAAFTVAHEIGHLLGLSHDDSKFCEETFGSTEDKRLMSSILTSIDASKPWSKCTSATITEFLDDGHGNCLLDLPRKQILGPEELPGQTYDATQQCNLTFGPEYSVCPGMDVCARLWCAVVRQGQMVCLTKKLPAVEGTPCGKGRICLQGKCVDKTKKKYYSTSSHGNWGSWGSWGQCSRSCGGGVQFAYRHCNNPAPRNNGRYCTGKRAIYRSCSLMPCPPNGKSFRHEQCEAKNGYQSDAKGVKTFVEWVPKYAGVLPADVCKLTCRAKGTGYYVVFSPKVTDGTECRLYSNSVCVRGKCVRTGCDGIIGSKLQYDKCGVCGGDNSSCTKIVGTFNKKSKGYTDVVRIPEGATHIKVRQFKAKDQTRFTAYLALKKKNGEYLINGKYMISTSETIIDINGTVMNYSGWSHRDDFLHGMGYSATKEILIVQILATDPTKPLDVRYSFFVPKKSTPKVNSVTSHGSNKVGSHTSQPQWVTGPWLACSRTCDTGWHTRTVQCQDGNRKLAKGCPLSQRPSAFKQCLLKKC
Chain of UniProt Q9Y3D8 (Q9Y3D8 whole entry, looked up): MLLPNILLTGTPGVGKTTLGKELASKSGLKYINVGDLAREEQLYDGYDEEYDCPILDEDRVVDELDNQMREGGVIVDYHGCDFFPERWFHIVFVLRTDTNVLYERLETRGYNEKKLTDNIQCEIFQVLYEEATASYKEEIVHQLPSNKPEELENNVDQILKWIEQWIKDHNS

Target	log2 fold change [1]	log2 fold change [2]	log2 fold change [3]	log2 fold change [4]	log2 fold change (entinostat)	log2 fold change (vorinostat)	log2 fold change (citarinostat)	log2 fold change (silmitasertib)	log2 fold change [5]	log2 fold change [6]
ACO2 (UniProt Q99798)	0.017	-0.04	-0.142	-0.012	0.039	0.023	0.057	0.001	-0.058	-0.042
ASS1 (UniProt P00966)	-0.054	-0.184	-0.087	0.026	0.096	-0.052	-0.037	0.02	-0.013	0.013
ADAMTS5 (UniProt Q9UNA0)	0.026	-0.065	0.074	-0.071	-0.08	0.056	0.074	-0.064	–	0.051
AFG1L (UniProt Q8WV93)	-0.021	0.008	0.019	-0.178	0.095	–	-0.004	0.009	-0.009	-0.057
ALDH9A1 (UniProt P49189)	0.079	0.051	-0.024	0	-0.014	-0.209	-0.014	-0.033	0.025	0.055
ACACB (UniProt O00763)	-0.02	-0.043	-0.047	0.084	0.076	0.082	0.131	0.119	0.222	-0.01
BCCIP isoform 2 (UniProt Q9P287)	0	-0.001	-0.096	-0.011	0.027	0.033	0.021	0.096	-0.029	-0.031
ACAP2 (UniProt Q15057)	-0.016	-0.075	0.026	-0.035	0.005	0	0.029	-0.007	-0.078	0.045
ANK2 (UniProt Q01484)	-0.146	-0.196	-0.183	-0.16	0.001	0.134	-0.104	-0.004	–	-0.019
AGO1 (UniProt Q9UL18)	0.108	0.011	0.049	0.073	-0.012	-0.05	0.439 (active)	0.12	-0.067	-0.413
ATL2 (UniProt Q8NHH9)	-0.021	-0.03	-0.165	-0.094	-0.025	0.017	-0.023	-0.004	-0.025	-0.058
BLVRB (UniProt P30043)	0.069	0.006	-0.116	0.018	0.058	0	0.058	0.01	0.021	-0.035
BDH2 (UniProt Q9BUT1)	-0.091	-0.086	-0.042	0.009	0.025	-0.03	–	0.076	–	–
AAR2 (UniProt Q9Y312)	-0.016	-0.015	0.066	-0.034	0.026	0.19	-0.009	0.035	0.04	-0.067
AK6 (UniProt Q9Y3D8)	-0.034	-0.072	-0.043	-0.138	0.145	0.074	0.103	0.058	-0.051	-0.009
